The text below walks through data of PubChem BioAssay (EPA / NIEHS).

A short description of test [1]: BSK_hDFCGF_SRB: Viability Assessment in the BioMAP Diversity Plus: hDFCGF Assay (AID 2283061).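 Also: cells exposed to compound for 24 h before the read.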 The following applies: primary human foreskin fibroblasts. A digest of the protocol: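 Human foreskin fibroblasts in 96-well plates were treated 24 h. Total protein was measured by 0.1% SRB staining after 10% TCA fixation, read at 560 nm. Data were fitted bidirectionally against DMSO.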

Read-out in test [2]: TIMP metallopeptidase inhibitor 1 (TIMP1), TIMP1 (gene 7076)
The test is described as follows: BSK_hDFCGF_TIMP1: BioMAP Diversity Plus: hDFCGF Assay for TIMP metallopeptidase inhibitor 1 (TIMP1) Biomarker Activity (AID 2283062). The following applies: primary human foreskin fibroblasts; actives raise or lower the signal. A digest of the protocol: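 Human foreskin fibroblast primary cultures dosed for 24 h; secreted/surface TIMP-1 quantified by ELISA. Bidirectional curve fitting against DMSO baseline; cytotoxicity tracked in parallel cultures by SRB total-protein staining.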

Read-out in test [3]: Monokine induced gamma interferon (MIG), CXCL9 (gene 4283)
The test is described as follows: BSK_hDFCGF_MIG: BioMAP Diversity Plus: hDFCGF Assay for Monokine induced gamma interferon (MIG) Biomarker Activity (AID 2283063). The following applies: primary human foreskin fibroblasts; actives raise or lower the signal. The gist of the method:
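MIG/CXCL9 measured by ELISA 24 h after dosing primary human skin fibroblasts. Activity fitted in both directions against DMSO controls. Cytotoxicity was checked in parallel cultures by SRB staining read at 560 nm.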

Read-out in test [4]: Matrix Metallopeptidase 1 (MMP1), MMP1 (gene 4312)
The test is described as follows: BSK_hDFCGF_MMP1: BioMAP Diversity Plus: hDFCGF Assay for Matrix Metallopeptidase 1 (MMP1) Biomarker Activity (AID 2283064). The following applies: primary human foreskin fibroblasts; actives raise or lower the signal. A digest of the protocol: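 ELISA read-out of MMP1 from human foreskin fibroblasts (primary skin cells), 24 h post-dose. Gain or loss of signal was fitted bidirectionally versus DMSO negative control; cytotoxicity was checked by SRB in parallel cultures.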

Read-out in test [5]: Intercellular Adhesion Molecule 1 (ICAM1), ICAM1 (gene 3383)
The test is described as follows: BSK_KF3CT_ICAM1: BioMAP Diversity Plus: KF3CT Assay for Intercellular Adhesion Molecule 1 (ICAM1) Biomarker Activity (AID 2283067). The following applies: primary human keratinocytes with fibroblasts; actives raise or lower the signal. The gist of the method: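 Human keratinocyte–foreskin fibroblast co-culture was treated for 24 h. Cell-surface ICAM-1 was quantified by ELISA, fitted bidirectionally relative to DMSO. Cytotoxicity was checked in parallel cultures by SRB total-protein staining.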

Read-out in test [6]: Interferon-gamma inducible Protein 10 (IP10), CXCL10 (gene 3627)
Put plainly: BSK_KF3CT_IP10: BioMAP Diversity Plus: KF3CT Assay for Interferon-gamma inducible Protein 10 (IP10) Biomarker Activity (AID 2283068). The following applies: primary human keratinocytes with fibroblasts; actives raise or lower the signal. The gist of the method: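 KF3CT co-culture (keratinocytes + foreskin fibroblasts), 24 h compound, IP-10 by ELISA; bidirectional fit vs DMSO baseline.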

Test [7] in a line: BSK_KF3CT_SRB: Viability Assessment in the BioMAP Diversity Plus: KF3CT Assay (AID 2283069).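 Also: read 24 h after compound addition.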 The following applies: primary human keratinocytes with fibroblasts. The gist of the method: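 SRB read-out at 560 nm (0.1% stain, TCA-fixed cells) gauges overt cytotoxicity in a human skin keratinocyte–fibroblast co-culture 24 h post-dosing. Signal change was fitted bidirectionally relative to DMSO control.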

Read-out in test [8]: Interleukin-1 alpha (IL1a), IL1A (gene 3552)
Put plainly: BSK_KF3CT_IL1a: BioMAP Diversity Plus: KF3CT Assay for Interleukin-1 alpha (IL1a) Biomarker Activity (AID 2283070). The following applies: primary human keratinocytes with fibroblasts; actives raise or lower the signal. The gist of the method: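 Primary skin co-culture (keratinocytes, foreskin fibroblasts), 24 h exposure; ELISA for IL-1a; bidirectional curve fit vs DMSO.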

Read-out in test [9]: Transforming growth factor beta 1 (TGFb1), TGFB1 (gene 7040)
Put plainly: BSK_KF3CT_TGFb1: BioMAP Diversity Plus: KF3CT Assay for Transforming growth factor beta 1 (TGFb1) Biomarker Activity (AID 2283072). The following applies: primary human keratinocytes with fibroblasts; actives raise or lower the signal. A digest of the protocol:
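ELISA quantifies TGF-b1 at 24 h post-dose in a primary human skin co-culture of keratinocytes and fibroblasts, with gain or loss judged against DMSO. Parallel SRB total-protein staining flags overt cytotoxicity.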

Read-out in test [10]: C-C motif chemokine 2 (Homo sapiens) (UniProt P13500)
Put plainly: BSK_KF3CT_MCP1: BioMAP Diversity Plus: KF3CT Assay for Monocyte Chemoattractant Protein 1 (MCP1/CCL2) Biomarker Activity (AID 2283073). The following applies: primary human keratinocytes with fibroblasts; actives raise or lower the signal. The gist of the method: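 Human keratinocyte–foreskin fibroblast co-culture; MCP-1 measured by ELISA 24 h after dosing. Bidirectional fit vs DMSO; cytotoxicity tracked by SRB total protein in parallel cultures.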

Read-out in test [11]: Matrix Metallopeptidase 9 (MMP9), MMP9 (gene 4318)
The test is described as follows: BSK_KF3CT_MMP9: BioMAP Diversity Plus: KF3CT Assay for Matrix Metallopeptidase 9 (MMP9) Biomarker Activity (AID 2283074). The following applies: primary human keratinocytes with fibroblasts; actives raise or lower the signal. A digest of the protocol:
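ELISA read-out of MMP-9 at 24 h post-dosing in a co-culture of human skin keratinocytes and foreskin fibroblasts. Gain or loss of signal was fitted in both directions against DMSO.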

Read-out in test [12]: urokinase plasminogen activator (uPA), PLAU (gene 5328)
The test is described as follows: BSK_KF3CT_uPA: BioMAP Diversity Plus: KF3CT Assay for urokinase plasminogen activator (uPA) Biomarker Activity (AID 2283075). The following applies: primary human keratinocytes with fibroblasts; actives raise or lower the signal. A digest of the protocol: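 Skin co-culture (keratinocytes + foreskin fibroblasts), human primary; 24 h post-dose; uPA by ELISA; gain/loss fit vs DMSO baseline.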

Read-out in test [13]: CD40, CD40 (gene 958)
Put plainly: BSK_LPS_CD40: BioMAP Diversity Plus: LPS Assay for CD40 Biomarker Activity (AID 2283076). The following applies: primary human HUVEC with PBMC; actives raise or lower the signal. A digest of the protocol:
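HUVEC plus PBMC co-culture stimulated with LPS; CD40 quantified by ELISA 24 h after compound dosing. Fitting was bidirectional relative to DMSO. SRB staining of parallel cultures flagged overt cytotoxicity.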

Read-out in test [14]: E-selectin (Homo sapiens) (UniProt P16581)
Put plainly: BSK_LPS_Eselectin: BioMAP Diversity Plus: LPS Assay for Eselectin Biomarker Activity (AID 2283077). The following applies: primary human HUVEC with PBMC; actives raise or lower the signal. A digest of the protocol: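 Human umbilical vein endothelial cells co-cultured with PBMC under LPS stimulation; cell-surface E-selectin measured by ELISA 24 h after dosing. Change in either direction versus DMSO, with SRB total-protein staining in parallel cultures for cytotoxicity.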

Read-out in test [15]: Interleukin-8 (IL8), CXCL8 (gene 3576)
The test is described as follows: BSK_LPS_IL8: BioMAP Diversity Plus: LPS Assay for Interleukin-8 (IL8) Biomarker Activity (AID 2283078). The following applies: primary human HUVEC with PBMC; actives raise or lower the signal. A digest of the protocol: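 Human umbilical vein endothelial cells co-cultured with PBMC, LPS-stimulated, exposed to compound for 24 h. IL-8 quantified by ELISA; fitted in both directions against DMSO, with SRB total-protein staining of parallel cultures for cytotoxicity.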

Test [16] in a line: BSK_LPS_SRB: Viability Assessment in the BioMAP Diversity Plus: LPS Assay (AID 2283079).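 Also: total protein by sulforhodamine B absorbance as a cytotoxicity measure; measured one day after compound addition.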 The following applies: primary human HUVEC with PBMC. The gist of the method: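 Co-culture of human umbilical vein endothelial cells and PBMC, read 24 h after dosing. Total protein by 0.1% SRB staining after 10% TCA fixation, absorbance at 560 nm; bidirectional fit against DMSO.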
Read-out in test [17]: Interleukin-1 alpha (IL1a), IL1A (gene 3552)
The test is described as follows: BSK_LPS_IL1a: BioMAP Diversity Plus: LPS Assay for Interleukin-1 alpha (IL1a) Biomarker Activity (AID 2283080). The following applies: primary human HUVEC with PBMC; actives raise or lower the signal. A digest of the protocol: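 Human umbilical vein endothelial cells co-cultured with PBMC and stimulated with LPS; IL-1a measured by ELISA 24 h after dosing. Bidirectional fitting against DMSO; cytotoxicity checked by SRB staining in parallel cultures.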

Read-out in test [18]: TIMP metallopeptidase inhibitor 2 (TIMP2), TIMP2 (gene 7077)
Put plainly: BSK_KF3CT_TIMP2: BioMAP Diversity Plus: KF3CT Assay for TIMP metallopeptidase inhibitor 2 (TIMP2) Biomarker Activity (AID 2283071). The following applies: primary human keratinocytes with fibroblasts; actives raise or lower the signal. A digest of the protocol:
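TIMP-2 measured by ELISA at 24 h in human keratinocyte/fibroblast primary co-cultures exposed to chemicals. Both increases and decreases were fitted against DMSO. Parallel cultures were stained with SRB for total protein as an overt-cytotoxicity check.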

Read-out in test [19]: Plasminogen activator inhibitor-1 (PAI1), SERPINE1 (gene 5054)
The test is described as follows: BSK_hDFCGF_PAI1: BioMAP Diversity Plus: hDFCGF Assay for Plasminogen activator inhibitor-1 (PAI1) Biomarker Activity (AID 2283066). The following applies: primary human foreskin fibroblasts; actives raise or lower the signal. The gist of the method: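 PAI-1 levels in human dermal foreskin fibroblasts were quantified by ELISA 24 h after dosing, with gain or loss analysed against DMSO. Overt cytotoxicity was checked by sulforhodamine B total-protein staining in parallel cultures.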

Active and inactive are the calls of the source. The calls were made as follows: active = hit-call score of the fitted dose curve at least 0.9, where 1 is the maximum; inactive = score below 0.9.

Sequence of E-selectin (Homo sapiens) (P16581 whole entry, looked up): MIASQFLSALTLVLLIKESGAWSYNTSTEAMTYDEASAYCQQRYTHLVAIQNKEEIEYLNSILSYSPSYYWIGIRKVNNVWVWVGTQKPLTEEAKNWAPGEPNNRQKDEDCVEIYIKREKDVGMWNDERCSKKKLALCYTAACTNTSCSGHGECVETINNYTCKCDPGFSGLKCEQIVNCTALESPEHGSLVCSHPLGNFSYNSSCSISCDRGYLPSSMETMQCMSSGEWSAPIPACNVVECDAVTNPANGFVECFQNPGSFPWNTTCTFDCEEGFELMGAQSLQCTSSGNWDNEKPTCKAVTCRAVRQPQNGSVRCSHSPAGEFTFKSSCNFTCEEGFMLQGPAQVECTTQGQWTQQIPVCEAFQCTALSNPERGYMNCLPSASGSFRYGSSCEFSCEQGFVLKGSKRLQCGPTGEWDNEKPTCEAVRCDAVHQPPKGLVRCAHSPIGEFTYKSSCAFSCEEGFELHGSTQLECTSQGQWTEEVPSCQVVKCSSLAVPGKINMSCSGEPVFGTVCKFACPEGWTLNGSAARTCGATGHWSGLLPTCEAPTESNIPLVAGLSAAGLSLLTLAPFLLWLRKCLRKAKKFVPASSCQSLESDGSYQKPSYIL

Turning to `Cc1nc(-c2ccc3c(c2)CCN(CCC2CCC(NC(=O)/C=C/c4ccc(F)cc4)CC2)CC3)no1` (stereo unspecified), the result in test [1], in test [2], in test [3], in test [4], in test [5] and in [6] was inactive. In addition, the result in [7], in test [8], in test [9], in test [10], in test [11] and in test [12] was inactive. Also, the result in test [14], in test [16] and in test [17] was inactive. Also, the half-maximal activity concentration (AC50) in test [13] is 3.86 µM (active); in test [15], 6.69 µM (active).

As for `CCOc1ccc2c(c1)C(C)=CC(C)(C)N2`, the result in [1], in test [2], in [4], in test [5], in test [6] and in test [7] was inactive. Besides, the outcome in test [8], in test [9], in test [10], in test [11], in test [12] and in [14] was inactive. In addition, the result in test [15], in [16] and in [17] was inactive. Also, in test [3], the half-maximal activity concentration (AC50) was 16.4 µM (active).

For `COCCOC[C@H](CC1(C(=O)NC2CCC(C(=O)O)CC2)CCCC1)C(=O)Oc1ccc2c(c1)CCC2` (stereo partly specified), the result in test [1], in test [2], in [3], in [4], in test [5] and in [6] was inactive. Moreover, the outcome in test [7], in [8], in [9], in [10], in test [11] and in test [12] was inactive. In addition, the result in test [14], in [15], in test [16] and in test [17] was inactive.

Regarding `CC1(C)NC(=O)NC1=O`, the result in [1], in test [2], in [3], in test [4], in [5] and in [6] was inactive. Further, the outcome in test [7], in test [8], in test [18], in test [10], in [11] and in test [12] was inactive. Also, the outcome in test [13], in test [14], in test [15], in [16] and in test [17] was inactive.

Consider `Cc1nc(C)nc(N2C[C@@H](C)N(c3ccnc([C@@H](C)O)n3)[C@@H](C)C2)n1`, for which the outcome in test [1], in test [2], in [3], in [4], in [19] and in [5] was inactive. Besides, the result in [6], in [8], in test [18], in test [9], in test [10] and in test [11] was inactive. In addition, the result in test [12], in test [13], in [14], in [15], in test [16] and in test [17] was inactive.

On to `CCCCCCCC=O`, for which the result in test [1], in [2], in [3], in [4], in [19] and in test [5] was inactive. The outcome in test [6], in test [8], in test [10], in test [11], in test [12] and in [14] was inactive. Moreover, the result in [15], in test [16] and in [17] was inactive.

Turning to `CC1(C)CC(N=C=O)CC(C)(CN=C=O)C1` (stereo unspecified), the outcome in [1], in test [2], in test [3], in test [4], in test [19] and in [5] was inactive. Further, the outcome in test [6], in test [8], in test [18], in test [10], in test [11] and in test [12] was inactive. For the same molecule, the outcome in [13], in [14], in [15], in [16] and in test [17] was inactive.
